About 83,000 compounds went through this panel and 20% of them were active in at least one assay; those are over-represented in the sample as a whole.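 Compound tested at a single concentration for 48 hours in 96-well plates; a percent growth value below 10 was scored as active.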 A number with no mark means an inactive call. Activity calls are given as the source filed them.
Each molecule was assayed on LOX IMVI melanoma (assay: NCI-60 one-dose screen, 48 h (100 = growth as untreated, 0 = no growth, -100 = all killed)). Conditions: 10 µM.
With `COc1cc2cc(C(=O)N3C[C@@H](CCl)c4c3cc(OC(=O)N3CCN(C)[C@@H]5CSSC[C@H]53)c3ccccc43)[nH]c2c(OC)c1OC` the growth was -90.2% (active). For `CC1=C(CCC=O)C2=C(C)C3(CC3)[C@@](C)(O)C(=O)C2=C1`, the growth was -94.8% (active). In the case of `COC(=O)C[C@](O)(CCC(C)C)C(=O)O[C@@H]1C(OC)=C[C@]23CCCN2CCc2cc4c(cc2[C@H]13)OCO4`, the growth is reported as -82.6% (active). `CC[C@]12C=CCN3CC[C@@]4(c5ccc(OC)cc5N(C)[C@H]4[C@@](O)(C(=O)OC)[C@@H]1OC(=O)CCC[P+](C1CCCCC1)(C1CCCCC1)C1CCCCC1)[C@@H]32` was tested, and the growth was -96% (active). In the case of `CC1=C2C(=C[C@@](C)(COP(=O)(Oc3ccccc3)Oc3ccccc3)[C@@H]2O)C(=O)[C@@](C)(O)C12CC2`, the growth is reported as -76.3% (active). For `CCOP(=O)(CC(F)(F)C(F)(F)F)OCC`, the growth was -64% (active). For `CC(C)C[C@H](NC(=O)CNC(=O)C[C@H]1O[C@@H]2OC3(C)CC[C@H]4[C@H](C)CC[C@@H]([C@H]1C)[C@@]24OO3)B(O)O`, the growth was -86.4% (active). `C[C@H]1[C@@H](Oc2ccc(-c3cn(-c4ccnc5cc(Cl)ccc45)nn3)cc2)O[C@@H]2OC3(C)CC[C@H]4[C@H](C)CC[C@@H]1[C@@]24OO3` was tested, and the growth was 10.9%. With `C[C@H]1[C@H](OC(=O)CCC(=O)N(CCCc2cn(-c3ccc([N+](=O)[O-])cc3)nn2)CCNc2ccnc3cc(Cl)ccc23)O[C@@H]2OC3(C)CC[C@H]4[C@H](C)CC[C@@H]1[C@@]24OO3` the growth was 21.7%. With `COc1cc2cc(C(=O)N3C[C@@H](CCl)c4c3cc(OC(=O)N3CCN(C)[C@@H]5CSSC[C@@H]53)c3ccccc43)[nH]c2c(OC)c1OC` the growth was -32.7% (active). In the case of `COc1cc2cc(C(=O)N3C[C@@H](CCl)c4c3cc(OC(=O)N3CCN(C(=O)CCC(=O)N5CCN(C)CC5)[C@@H]5CSSC[C@@H]53)c3ccccc43)[nH]c2c(OC)c1OC`, the growth is reported as -100% (active). With `COC(=O)c1ccc(-n2cc(CCCN(CCNc3ccnc4cc(Cl)ccc34)C(=O)CCC(=O)O[C@@H]3O[C@@H]4OC5(C)CC[C@H]6[C@H](C)CC[C@@H]([C@H]3C)[C@@]46OO5)nn2)cc1` the growth was 8.12% (active). For `CC[C@]12C=CCN3CC[C@@]4(c5ccc(OC)cc5N(C)[C@H]4[C@@](O)(C(=O)OC)[C@@H]1OC(=O)CCC[P+](c1ccc(C)cc1)(c1ccc(C)cc1)c1ccc(C)cc1)[C@@H]32`, the growth was -89.3% (active). `CC[C@]12C=CCN3CC[C@@]4(c5ccc(OC)cc5N(C)[C@H]4[C@@](O)(C(=O)OC)[C@@H]1OC(=O)CCCC[P+](c1ccc(C)cc1)(c1ccc(C)cc1)c1ccc(C)cc1)[C@@H]32` was tested, and the growth was -94.5% (active). For `CC1=C(CCC=NNC(N)=O)C2=C(C)C3(CC3)[C@@](C)(O)C(=O)C2=C1`, the growth was -71.9% (active). For `Cc1ccc2[nH]c(=S)n(-c3ccc(F)cc3)c(=O)c2c1`, the growth was 92.7%. `CC1=C(COCCOC(=O)c2ccc(S(=O)(=O)F)cc2)C2=C(C)C3(CC3)[C@@](C)(O)C(=O)C2=C1` was tested, and the growth was -62.7% (active). With `CC12CCC3(CCC(=O)NCCCNc4ccnc5cc(Cl)ccc45)[C@@](C)(OO[C@]3(C)O1)O2` the growth was -78.1% (active). `COC(=O)CCn1c(-c2ccc(-n3cc(-c4ccc(O[C@H]5O[C@@H]6OC7(C)CC[C@H]8[C@H](C)CC[C@@H]([C@H]5C)[C@@]68OO7)cc4)nn3)cc2)nc2ccccc21` was tested, and the growth was -54.5% (active). With `CC1=C(C=O)C2=C(C)C3(CC3)[C@@](C)(O)C(=O)C2=C1` the growth was -76.1% (active). In the case of `C[C@H]1[C@@H](CC(=O)N[C@@H](Cc2coc3ccccc23)B(O)O)O[C@@H]2OC3(C)CC[C@H]4[C@H](C)CC[C@@H]1[C@@]24OO3`, the growth is reported as -92.3% (active). `COC(=O)C[C@](O)(CCC(C)C)C(=O)O[C@H]1C(OC)=C[C@@]23CCCN2CCc2cc4c(cc2[C@@H]13)OCO4` was tested, and the growth was -82.4% (active). Molecule `C[C@H]1[C@H](OC(=O)CCC(=O)N(CCCc2cn(-c3ccc(C#N)cc3)nn2)CCNc2ccnc3cc(Cl)ccc23)O[C@@H]2OC3(C)CC[C@H]4[C@H](C)CC[C@@H]1[C@@]24OO3` has a growth of 13.3%.

The molecules below were run on SK-MEL-28 melanoma in the same assay as above. Conditions: 10 µM.
With `COc1cc2cc(C(=O)N3C[C@@H](CCl)c4c3cc(OC(=O)N3CCN(C)[C@@H]5CSSC[C@H]53)c3ccccc43)[nH]c2c(OC)c1OC` the growth was -94.8% (active). In the case of `CC1=C(CCC=O)C2=C(C)C3(CC3)[C@@](C)(O)C(=O)C2=C1`, the growth is reported as -99.3% (active). In the case of `COC(=O)C[C@](O)(CCC(C)C)C(=O)O[C@@H]1C(OC)=C[C@]23CCCN2CCc2cc4c(cc2[C@H]13)OCO4`, the growth is reported as -68.8% (active). Work on `O=C(/C=C/c1ccc(Cl)cc1)c1nc2ccccc2n1Cc1ccc(F)cc1` yielded a growth of 38.9%. For `CC[C@]12C=CCN3CC[C@@]4(c5ccc(OC)cc5N(C)[C@H]4[C@@](O)(C(=O)OC)[C@@H]1OC(=O)CCC[P+](C1CCCCC1)(C1CCCCC1)C1CCCCC1)[C@@H]32`, the growth was -85.9% (active). For `CC1=C2C(=C[C@@](C)(COP(=O)(Oc3ccccc3)Oc3ccccc3)[C@@H]2O)C(=O)[C@@](C)(O)C12CC2`, the growth was -88.1% (active). In the case of `CC(=O)Oc1ccccc1C(=O)NC([Se])=NC1CCCCC1`, the growth is reported as -14.7% (active). `CCOP(=O)(CC(F)(F)C(F)(F)F)OCC` was tested, and the growth was -47.1% (active). In the case of `CC(C)C[C@H](NC(=O)CNC(=O)C[C@H]1O[C@@H]2OC3(C)CC[C@H]4[C@H](C)CC[C@@H]([C@H]1C)[C@@]24OO3)B(O)O`, the growth is reported as -38.5% (active). For `C[C@H]1[C@@H](Oc2ccc(-c3cn(-c4ccnc5cc(Cl)ccc45)nn3)cc2)O[C@@H]2OC3(C)CC[C@H]4[C@H](C)CC[C@@H]1[C@@]24OO3`, the growth was 33.3%. For `C[C@H]1[C@H](OC(=O)CCC(=O)N(CCCc2cn(-c3ccc([N+](=O)[O-])cc3)nn2)CCNc2ccnc3cc(Cl)ccc23)O[C@@H]2OC3(C)CC[C@H]4[C@H](C)CC[C@@H]1[C@@]24OO3`, the growth was 50.7%. For `COc1cc2cc(C(=O)N3C[C@@H](CCl)c4c3cc(OC(=O)N3CCN(C)[C@@H]5CSSC[C@@H]53)c3ccccc43)[nH]c2c(OC)c1OC`, the growth was -62.6% (active). With `COc1cc2cc(C(=O)N3C[C@@H](CCl)c4c3cc(OC(=O)N3CCN(C(=O)CCC(=O)N5CCN(C)CC5)[C@@H]5CSSC[C@@H]53)c3ccccc43)[nH]c2c(OC)c1OC` the growth was -94.4% (active). Molecule `COC(=O)c1ccc(-n2cc(CCCN(CCNc3ccnc4cc(Cl)ccc34)C(=O)CCC(=O)O[C@@H]3O[C@@H]4OC5(C)CC[C@H]6[C@H](C)CC[C@@H]([C@H]3C)[C@@]46OO5)nn2)cc1` has a growth of 16.3%. In the case of `O=C([Se]C1C=CCCC1)c1ccc(C(=O)[Se]C2C=CCCC2)s1` (configuration not stated), the growth is reported as -79.4% (active). For `O=C(/C=C/c1cccc(Br)c1)c1nc2ccccc2n1Cc1ccc(F)cc1`, the growth was 50.6%. With `CC[C@]12C=CCN3CC[C@@]4(c5ccc(OC)cc5N(C)[C@H]4[C@@](O)(C(=O)OC)[C@@H]1OC(=O)CCC[P+](c1ccc(C)cc1)(c1ccc(C)cc1)c1ccc(C)cc1)[C@@H]32` the growth was -96.6% (active). `O=C(NC([Se])=NC1CCCCC1)c1ccccc1` gave a growth of 33.3%. For `O=C(/C=C/c1ccc(F)cc1)c1nc2ccccc2n1Cc1ccc(F)cc1`, the growth was -15.8% (active). With `O=C(/C=C/c1ccccc1)c1nc2ccccc2n1Cc1ccc(Br)cc1` the growth was -73.3% (active). `C=CC[Se]C(=O)c1cncc(C(=O)[Se]CC=C)c1` was tested, and the growth was -39% (active). With `COc1ccc(OC)c(/C=C/C(=O)c2nc3ccccc3n2Cc2ccc(F)cc2)c1` the growth was -53% (active). `O=C(/C=C/c1ccc(F)cc1)c1nc2ccccc2n1Cc1ccc(Br)cc1` was tested, and the growth was -58.4% (active). In the case of `CC[C@]12C=CCN3CC[C@@]4(c5ccc(OC)cc5N(C)[C@H]4[C@@](O)(C(=O)OC)[C@@H]1OC(=O)CCCC[P+](c1ccc(C)cc1)(c1ccc(C)cc1)c1ccc(C)cc1)[C@@H]32`, the growth is reported as -97.8% (active). `CC(C)N=C([Se])NC(=O)c1cccs1` was tested, and the growth was 60.2%. In the case of `CC1=C(CCC=NNC(N)=O)C2=C(C)C3(CC3)[C@@](C)(O)C(=O)C2=C1`, the growth is reported as -79.8% (active). With `Cc1ccc2[nH]c(=S)n(-c3ccc(F)cc3)c(=O)c2c1` the growth was 101%. With `C#CC[Se]C(=O)c1ccc2n[se]nc2c1` the growth was 79.4%. With `CC1=C(COCCOC(=O)c2ccc(S(=O)(=O)F)cc2)C2=C(C)C3(CC3)[C@@](C)(O)C(=O)C2=C1` the growth was -63.6% (active). Work on `CC12CCC3(CCC(=O)NCCCNc4ccnc5cc(Cl)ccc45)[C@@](C)(OO[C@]3(C)O1)O2` yielded a growth of 33.4%. With `O=C(/C=C/c1ccc(Br)cc1)c1nc2ccccc2n1Cc1ccc(Br)cc1` the growth was -43.9% (active). Work on `COC(=O)CCn1c(-c2ccc(-n3cc(-c4ccc(O[C@H]5O[C@@H]6OC7(C)CC[C@H]8[C@H](C)CC[C@@H]([C@H]5C)[C@@]68OO7)cc4)nn3)cc2)nc2ccccc21` yielded a growth of 28.6%. Work on `CC1=C(C=O)C2=C(C)C3(CC3)[C@@](C)(O)C(=O)C2=C1` yielded a growth of 23.3%. In the case of `N#C[Se]CC(=O)Nc1cccc(C(F)(F)F)c1`, the growth is reported as -63.2% (active). For `CCC[Se]C(=O)c1ccc(C(=O)[Se]CCC)s1`, the growth was -62.9% (active). `C[C@H]1[C@@H](CC(=O)N[C@@H](Cc2coc3ccccc23)B(O)O)O[C@@H]2OC3(C)CC[C@H]4[C@H](C)CC[C@@H]1[C@@]24OO3` was tested, and the growth was -49.4% (active). Molecule `O=C(/C=C/c1ccco1)c1nc2ccccc2n1Cc1ccc(F)cc1` has a growth of 81.8%. In the case of `COC(=O)C[C@](O)(CCC(C)C)C(=O)O[C@H]1C(OC)=C[C@@]23CCCN2CCc2cc4c(cc2[C@@H]13)OCO4`, the growth is reported as -32.9% (active). Work on `C[C@H]1[C@H](OC(=O)CCC(=O)N(CCCc2cn(-c3ccc(C#N)cc3)nn2)CCNc2ccnc3cc(Cl)ccc23)O[C@@H]2OC3(C)CC[C@H]4[C@H](C)CC[C@@H]1[C@@]24OO3` yielded a growth of 59.5%.
